Laboratory results taken from paper PMC4336329 (PLoS ONE, 2015).
Hit rate of the full screen: of about 310,000 compounds, about 14,000 (4.5%) showed an effect of 50% or more. The effect is printed as a negative number. The list comes from a sample in which strong results are over-represented; it also holds similar structures and randomly drawn compounds.

target: human ether-à-go-go-related gene (hERG) potassium channel (human, UniProt Q12809); assay: primary screen, population patch clamp on CHO cells stably expressing hERG; higher = less effect of the substance
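Further: peak tail current of the secondary pulse compared with the same well before compound.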

human ether-à-go-go-related gene (hERG) potassium channel, sequence (Q12809 whole entry, looked up): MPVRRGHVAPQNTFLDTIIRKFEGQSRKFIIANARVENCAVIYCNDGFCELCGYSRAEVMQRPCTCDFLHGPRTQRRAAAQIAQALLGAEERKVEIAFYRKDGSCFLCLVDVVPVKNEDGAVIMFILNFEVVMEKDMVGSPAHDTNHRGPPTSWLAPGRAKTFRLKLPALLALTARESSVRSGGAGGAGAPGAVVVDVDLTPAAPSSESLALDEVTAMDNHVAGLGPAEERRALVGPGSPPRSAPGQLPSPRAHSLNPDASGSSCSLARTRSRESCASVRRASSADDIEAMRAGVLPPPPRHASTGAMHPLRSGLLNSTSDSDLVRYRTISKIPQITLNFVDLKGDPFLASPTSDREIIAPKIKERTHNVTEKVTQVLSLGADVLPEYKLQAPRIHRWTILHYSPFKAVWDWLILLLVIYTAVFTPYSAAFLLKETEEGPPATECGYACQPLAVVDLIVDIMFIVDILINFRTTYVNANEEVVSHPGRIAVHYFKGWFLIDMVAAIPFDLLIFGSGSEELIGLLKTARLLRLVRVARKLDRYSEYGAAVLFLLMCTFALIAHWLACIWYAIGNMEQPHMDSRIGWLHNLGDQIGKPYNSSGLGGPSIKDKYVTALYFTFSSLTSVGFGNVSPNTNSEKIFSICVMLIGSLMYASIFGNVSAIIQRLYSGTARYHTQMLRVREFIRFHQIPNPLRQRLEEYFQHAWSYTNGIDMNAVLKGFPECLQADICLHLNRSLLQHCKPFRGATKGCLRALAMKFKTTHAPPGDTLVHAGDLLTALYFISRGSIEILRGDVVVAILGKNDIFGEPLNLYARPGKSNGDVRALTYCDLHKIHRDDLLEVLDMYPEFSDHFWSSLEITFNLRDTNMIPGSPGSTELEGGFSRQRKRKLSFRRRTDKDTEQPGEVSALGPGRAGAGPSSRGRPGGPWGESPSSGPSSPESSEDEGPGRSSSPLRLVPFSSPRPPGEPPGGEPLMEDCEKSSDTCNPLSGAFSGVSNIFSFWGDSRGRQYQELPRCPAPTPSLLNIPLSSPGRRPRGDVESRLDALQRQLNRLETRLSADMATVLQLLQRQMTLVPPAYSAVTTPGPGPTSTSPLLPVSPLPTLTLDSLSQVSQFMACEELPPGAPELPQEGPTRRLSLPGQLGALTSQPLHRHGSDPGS

Structure (SMILES) | hERG current change (%, negative = inhibition) at 10uM [%]
Cc1nccn1CC(O)COC1CCCCC1 (centres unmarked) | 13
COc1ccc(N2CCN(CC(O)COc3ccc(C)c(C)c3)CC2)cc1.Cl (centres unmarked) | -43.7
COc1ccc2[nH]c(=O)c(CN(CC3CCCO3)C(=O)Nc3ccccc3)cc2c1 (centres unmarked) | -2.72
CN(C)S(=O)(=O)n1cc(/C=C(\NC(=O)c2ccccc2Cl)C(=O)N2CCOCC2)c2ccccc21 | -7.07
COc1ccc(C2/C(=C(\O)c3ccc4c(c3)OCCO4)C(=O)C(=O)N2Cc2ccco2)c(OC)c1 (centres unmarked) | -9.64
COCCNC(=O)CSc1nc2ccc(N3CCOCC3)cc2c(=O)n1Cc1ccc(OC)cc1 | -22.4
Cc1ccc(OCCCCN2CCC(C)CC2)cc1.O=C(O)C(=O)O | -23.4
O=C(O)c1cncc(C#Cc2ccccc2)c1 | 1.39
CC(=O)N1c2ccc(S(=O)(=O)NCC3CCC(C(=O)N4CCCCC4)CC3)cc2CC1C (centres unmarked) | 12.2
CCC(=O)N1CCCC(C(=O)c2ccc(-c3ccccc3)cc2)C1 (centres unmarked) | -19
O=C(CN1CCOCC1)Nc1cccc(C(F)(F)F)c1 | -3
Cl.c1ccc(CC2=NCCN2)cc1 | 7.57
COc1cccc(OCCOc2ccc(/C=C3/SC(=S)NC3=O)cc2)c1 | 23
CC12CCC(=O)N1C(C(=O)OCC(=O)Nc1cccc(S(=O)(=O)N3CCCCCC3)c1)CS2 (centres unmarked) | -86.8
CCOc1cccc(CN2CCCC(C(=O)c3cc(Cl)ccc3OC)C2)c1O (centres unmarked) | -64.3
COc1ccc(N2CCN(C(=O)C(NC(=O)c3c(F)cccc3F)C(C)C)CC2)cc1 (centres unmarked) | 10.5
O=C(c1ccc(-n2cncn2)c([N+](=O)[O-])c1)N1CCN(c2cccc(Cl)c2)CC1 | -68.5
O=C1CCN(Cc2cccnc2)CCN1[C@H](CO)c1ccccc1 | 16
C=CCNC(=S)Nc1ccc(N(C)C)cc1 | -6
Cc1coc2cc3oc(=O)c(CC(=O)N4C[C@H]5C[C@@H](C4)c4cccc(=O)n4C5)c(C)c3cc12 | -41.5
COCCCNC(=O)CSc1nc2cc(C(=O)NCCOC)ccc2c(=O)n1Cc1ccc2c(c1)OCO2 | -4.37
CCN(CC)CCN(Cc1cc2ccc(C)cc2[nH]c1=O)C(=S)Nc1ccccc1C(=O)OC | -64.2
COc1ccc(C(C)(C)C)cc1NC(=O)c1cc(S(=O)(=O)N(C)C)ccc1N1CCCC1 | -60
COc1cc(C2NC(=O)NC(C)=C2C(=O)OCC2CCCO2)cc(OC)c1OC (centres unmarked) | 18.8
CCOc1cc2c(cc1OCC)-n1cccc1C(c1ccc(OC)cc1)NC2.Cl (centres unmarked) | -48.1
COc1ccc(NC(=S)N2CCN(C(=O)c3ccco3)CC2)cc1 | -6.29
